# Values without a mark were called inactive. Active and inactive are the calls of the source. The call rests on the fitted dose curve; in most records, active means well fitted curve in the direction sought with a large enough effect in the repeat runs; inconclusive means weak or mixed curves; inactive means flat fitted curve, though single readings scatter.
# Assay: qHTS assay to test for compound auto fluorescence at 590 nm (red) in HEK293 cells (AID 720679)
# Conditions: red autofluorescence 540/590 nm; series mostly up to 91.3 µM; fluorescence, % of fluorescent control: at the top concentration
# Text: National Center for Advancing Translational Sciences [NCATS]
# NIH Chemical Genomics Center [NCGC]
# U.S. Environmental Protection Agency [EPA]
# National Institutes of Environmental Health Sciences [NIEHS]
# National Toxicology Program [NTP]
# U.S. Food and Drug Administration [FDA]
# Compound auto fluorescence often interferes with screening of the compound library against various biological targets and signaling pathways. Some of these compounds may have fluorophoric properties. Such properties may interfere with the assay outputs resulting in false positives and/or negatives. To decrease such complications and ensure the compound activities are relevant in terms of biological response, the Tox21 10K compound library was screened for auto fluorescence.
# From the fluorophores used as reporter signals in our screening assays, the auto fluorescence equivalencies of compounds against three fluorophores have been evaluated: Triamterene, Fluorescein and Rose Bengal sodium for blue, green and red fluorescence, respectively. The fluorescence intensities were measured using Excitation/Emission wavelengths at 405/460nm, 485/535nm and 540/590nm for blue, green and red labels, respectively. This assay includes the red fluorescence data.
# Tox21 Assay Protocol Summary:
# 2,000 HEK293 cells in 5 uL of culture medium containing 10% dialyzed FBS per well were dispensed into black wall/clear bottom 1536-well plates using a Multidrop Combi Dispenser (Thermo Scientific). The assay plates were incubated for 4-5 hr at 37C to allow cell attachment to the well bottom, followed by the transfer of 23 nL compound or DMSO vehicle by a pintool work station (Kalypsys, San Diego, CA). After the assay plates were incubated overnight at 37C and 5% CO2, fluorescence intensities in the assay plates were measured by an Envision (PerkinElmer, Shelton, CT) plate reader using three labels for measuring blue, green and red fluorescence at […] 460, 535 and 590nm respectively.
# On the % scale 0 is the no-effect control and ±100 the full control effect.
SMILES,Potency,"fluorescence, % of fluorescent control"
COC(=O)C1=C(C)NC(C)=C(C(=O)OCC(C)C)C1c1ccccc1[N+](=O)[O-] (stereo not given),inactive,–
CCC(N)(CO)CO,–,-0.505%
Clc1ccc2cc3ccccc3cc2c1,–,-0.225%
CCCCCCCCCCCCCCCCCC[N+](C)(C)Cc1ccccc1,–,0.002%
COc1ccc(C(=O)/C(Br)=C\C(=O)O)cc1,inactive,–
CC(C)(C)C(=O)OCOC(=O)[C@@H]1N2C(=O)[C@@H](NC(=O)[C@H](N)c3ccccc3)[C@H]2SC1(C)C,–,0.201% [at 18.6 µM]
CCC(C)Nc1ccc(NC(C)CC)cc1 (stereo not given),–,0.116% [at 95.7 µM]
CC1=NC(C)OC1C (stereo not given),–,0.368%
O=C(NO)C1(NS(=O)(=O)c2ccc(Oc3ccc(F)cc3)cc2)CCOCC1,–,-0.108%
C[C@]12CCC(=O)C=C1CC[C@@H]1[C@@H]2[C@@H](O)C[C@@]2(C)[C@H]1CC[C@]2(O)C(=O)COC(=O)CCC(=O)O,–,0.0127% [at 46 µM]
CC1=C(/C=C/C(C)=C/C=C/C(C)=C/C=O)C(C)(C)CCC1,–,0.454%
CC[C@H](c1ccc(O)cc1)[C@@H](CC)c1ccc(O)cc1,inactive,–
CCCCCCCCOc1ccccc1C(=O)Nc1ccc(C(=O)OCC[N+](C)(CC)CC)cc1,–,0.172% [at 46 µM]
CCOC(=O)/C=C(C)/C=C/C=C(C)/C=C/c1c(C)cc(OC)c(C)c1C,–,0.0275% [at 46 µM]
CCCCCCCCCCCCCCCCCC[N+](C)(C)C,–,0.0722%
CCCCCCCC/C=C/CCCCCCCC1=NCCN1CCO,–,0.124%
CC1=C(C(=O)OC(C)C)C(c2cccc([N+](=O)[O-])c2)C(C(=O)OC2CN(C(c3ccccc3)c3ccccc3)C2)=C(N)N1 (stereo not given),–,0.0092% [at 46 µM]
CCN(CC)CCNC(=O)c1c(C)[nH]c(/C=C2\C(=O)Nc3ccc(F)cc32)c1C,–,0.133% [at 46 µM]
CN(C)c1ccc(SC#N)cc1,–,0.0446%
Oc1ccc(N=Nc2ccccc2)cc1,–,-0.611% [at 95.7 µM]

SMILES,Potency,"fluorescence, % of fluorescent control"
CN(C)C(=O)C1(N2CCCCC2)CCN(CC[C@@]2(c3ccc(Cl)c(Cl)c3)CN(C(=O)c3ccccc3)CCO2)CC1,–,0.242%
NC(=NCCCCCCN=C(N)/N=C(\N)Nc1ccc(Cl)cc1)/N=C(\N)Nc1ccc(Cl)cc1,inactive,–
CCCCCCCCCCCCCCCS(=O)(=O)Oc1ccccc1,–,0.19% [at 46 µM]
CSc1ccc2c(c1)C(N1CCN(C)CC1)Cc1ccccc1S2 (stereo not given),–,0.0652% [at 46 µM]
Fc1ccc([C@@H]2CCNC[C@H]2COc2ccc3c(c2)OCO3)cc1,–,0.0184% [at 46 µM]
CCc1cc(SCc2sc(-c3ccc(C(F)(F)F)cc3)nc2CN2CCN(c3ccc(OC)cc3)CC2)ccc1OCC(=O)O,–,-0.0116%
Nc1ccc2c3c(cccc13)-c1ccccc1-2,–,0.381%
O=C1c2ccccc2Cc2ccccc21,–,-0.423%
Oc1cc2ccccc2c2ccccc12,–,0.0166%
CCN(CCC#N)c1ccc(N=Nc2c(Cl)cc([N+](=O)[O-])cc2Cl)cc1,–,0.156%
Cc1cc(O)c(C(C)(C)C)cc1C(C)(C)C,–,0.0359%
CCc1cc(Cc2cc(CC)c(N)c(CC)c2)cc(CC)c1N,–,-0.138%
OC1(c2ccc(Cl)c(C(F)(F)F)c2)CCN(CCCC(c2ccc(F)cc2)c2ccc(F)cc2)CC1,–,-0.082% [at 46 µM]
ON=C1CCCC1,–,-0.25% [at 95.7 µM]
O=C(Oc1ccccc1)c1ccccc1C(=O)Oc1ccccc1,–,-0.15%
COc1cc(-c2nc(NC(=O)c3cc4cc(C)cc(C)c4n3CC(=O)O)sc2CCC2CCCCC2)c(OC)cc1Cl,–,0.241%
CCCCCCCCS(=O)C(C)Cc1ccc2c(c1)OCO2 (stereo not given),–,-0.13% [at 95.7 µM]
C/C=C1/C(=O)C[C@H]2[C@@H]3CCC4=CC(=O)CC[C@]4(C)[C@H]3CC[C@]12C,–,0.481%
Oc1ccc(C2(c3ccc(O)cc3)CC3CC2C2CCCC32)cc1 (stereo not given),–,-0.213%
CC(C)(C)C(=O)OCOC(=O)C1N2C(=O)CC2S(=O)(=O)C1(C)C (stereo not given),–,0.0318% [at 46 µM]
